Source: PubChem BioAssay (Broad Institute)
Hits are enriched below; roughly 2.6% of the tested compounds scored in any of these assays.
Myc binder: binders of human c-Myc. small molecule microarray, His-c-Myc binding, anti-His fluorescence. calls only. 1.5% of 17,000 active. AID 624141;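 active = spot fluorescence over background with P-value below 7% in all four replicate spots, showing protein binding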;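 note: score is binary with 100 for all four spots passing and 0 otherwise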
p53 PUMA act: restores mutant p53 pathway signaling in SW480 cells; SW480 PUMA-promoter luciferase, p53 mutant reactivation; AID 624151; activation, % at 9.98 µM; 1.5% of 28,000 active; in the data active = activation above about 52%
NFkB SMM: binds human NF-kappa-B p105 on microarray; Small molecule microarray, anti-His fluorescence binding; 1.3% of 17,000 active; calls only; P19838;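 active = spot fluorescence over background significantly raised, with a chance value under 7% in all four replicate spots of the compound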;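 note: probe protein is his-tagged human p50 processed subunit at 1 µg/ml; raw spot fluorescence signals with no normalization applied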
Target sequence (P19838 1-433 limits assumed): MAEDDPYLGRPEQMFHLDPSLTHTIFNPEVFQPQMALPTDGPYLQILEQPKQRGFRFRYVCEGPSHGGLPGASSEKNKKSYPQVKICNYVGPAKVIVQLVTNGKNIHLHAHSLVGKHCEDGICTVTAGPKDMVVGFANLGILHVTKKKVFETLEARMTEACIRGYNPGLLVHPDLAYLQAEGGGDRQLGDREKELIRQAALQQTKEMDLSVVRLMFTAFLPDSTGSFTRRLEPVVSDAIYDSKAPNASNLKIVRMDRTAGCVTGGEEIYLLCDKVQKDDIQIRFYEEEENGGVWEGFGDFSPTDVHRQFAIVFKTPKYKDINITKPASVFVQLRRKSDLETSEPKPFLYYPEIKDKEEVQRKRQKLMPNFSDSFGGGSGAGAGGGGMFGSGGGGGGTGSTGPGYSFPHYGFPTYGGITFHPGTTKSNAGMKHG
mut p53 SMM: binders of human mutant p53 | AID 624136 | small molecule microarray binding, anti-GST fluorescence | 0.4% of 17,000 active | calls only;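 active = compounds whose four printed spots each glow above background more than chance allows, each with a p-value under 7%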
STAT3 SMM: binders of human STAT3. Small molecule microarray, His-STAT3 binding, anti-His fluorescence. calls only. 0.2% of 17,000 active. AID 624138;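 active = compounds whose four printed spots each show fluorescence over background unusually high for their array block, chance value under 7%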
An asterisk follows results filed as active; i = inactive; / = not tested or not shown; + = active, no number.

SMILES	Myc binder	p53 PUMA act	NFkB SMM	mut p53 SMM	STAT3 SMM
Cc1ccc2nc(-c3ccc(NC(=O)Cn4nc([N+](=O)[O-])c(Cl)c4C)cc3)sc2c1	/	80*	/	/	/
COC(=O)c1cc(NC(=O)CC2Sc3ccccc3NC2=O)cc(C(=O)OC)c1 (centres undefined)	/	4	/	/	/
Cc1ccc(C(=O)NC(=O)CSc2n[nH]c(N)n2)cc1	/	8	/	/	/
CC(C)NC(=O)N(C)C[C@@H]1Oc2ncc(C#Cc3ccc(C(F)(F)F)cc3)cc2C(=O)N([C@H](C)CO)C[C@@H]1C	+	-13	+	+	i
COc1c(O[C@@H]2O[C@H](CO[C@H]3OC[C@](O)(CO)[C@H]3O)[C@@H](O)[C@H](O)[C@H]2O)cc2occ(-c3ccc(O)cc3)c(=O)c2c1O	i	22	i	i	i
C[C@H](CO)N1C[C@H](C)[C@@H](CN(C)C(=O)Nc2ccc(F)cc2)Oc2ccc(NS(=O)(=O)c3ccc(Cl)cc3)cc2CC1=O	i	2	i	i	i
COc1cc(OC)cc(-c2nnc(SCC(=O)Nc3sc4c(c3C#N)CCCC4)o2)c1	/	6	/	/	/
NC(=O)NCC#Cc1ccc2c(c1)[C@]1(C(=O)N2)[C@H](c2ccccc2OCCO)N2[C@H](c3ccccc3)[C@H](c3ccccc3)OC(=O)[C@H]2[C@@H]1C(N)=O	i	/	i	i	i
CC(=O)c1ccc(N2CCN(C(=S)Nc3ccc(S(=O)(=O)Nc4ncccn4)cc3)CC2)cc1	/	0	/	/	/
Cc1cccc(NC(=O)c2ccccc2NC(=O)COc2cccc([N+](=O)[O-])c2)c1C	/	-36	/	/	/
Cc1ccc2c(c1)c1nc3ccccc3nc1n2CCN1CCOCC1	+	-17	i	i	i
Cc1ccc(NC(=O)c2ccc(CSc3nnc(-c4ccc(NC(=O)c5ccccc5Cl)cc4)n3C)cc2)cc1	i	-19	i	i	i
O=C(COc1ccc2ccccc2c1Br)Nc1cccnc1	/	80*	/	/	/
Cc1ccc(NC(=O)COc2ccc3ccccc3c2Br)c([N+](=O)[O-])c1	/	64*	/	/	/
C[C@@H]1CN([C@@H](C)CO)C(=O)Cc2cc(NS(=O)(=O)c3ccc(Cl)cc3)ccc2O[C@@H]1CN(C)C(=O)Nc1ccc(F)cc1	+	-5	+	i	i
CCOc1ccc2nc(SCC(=O)Nc3ccc(Br)cc3F)sc2c1	/	8	/	/	/
CC(C)NC(=O)N(C)C[C@H]1OCCCC[C@H](C)Oc2ccc(NC(=O)c3ccncc3)cc2C(=O)N([C@@H](C)CO)C[C@@H]1C	+	-4	+	i	i
C=C1CCC2(C(=O)O)CCC3(C)C(=CCC4C5(C)C[C@@H](O)[C@H](O)C(C)(CO)C5CCC43C)C2C1C (some centres undefined)	+	12	+	i	i
CNC[C@@H]1Oc2ncc(C#Cc3ccccc3)cc2C(=O)N([C@H](C)CO)C[C@@H]1C	+	2	+	i	i
COc1ccc(OCC(=O)Nc2sc3c(c2C#N)CCC3)cc1	i	94*	i	i	i
OCc1nc2ccccc2n1CCCOc1ccc(Br)cc1	/	56*	/	/	/
CC(C)=CCc1c(O)cc(O)c2c1OC(c1ccccc1)CC2=O (centres undefined)	i	-4	i	i	i
COc1ccc(OCC(=O)Nc2ccccc2OC(F)F)cc1	i	65*	i	i	i
COc1ccc(C#Cc2ccc3c(c2)[C@]2(C(=O)N3)[C@H](c3ccc(OCCO)cc3)N3[C@H](c4ccccc4)[C@H](c4ccccc4)OC(=O)[C@H]3[C@@H]2C(=O)Nc2nc3ccccc3s2)cc1	i	/	+	i	i
COc1cc2c(cc1OC)CN(C(=O)[C@@H]1[C@H]3C(=O)O[C@H](c4ccccc4)[C@H](c4ccccc4)N3[C@H](c3ccccc3OCCO)[C@@]13C(=O)Nc1ccc(C#CCNC(N)=O)cc13)CC2	i	/	+	i	i
SMILES	Myc binder	p53 PUMA act	NFkB SMM	mut p53 SMM	STAT3 SMM
C=CCOC(=O)[C@@H]1[C@H]2C(=O)O[C@H](c3ccccc3)[C@H](c3ccccc3)N2[C@H](c2ccc(OCCOC(=O)[C@@H]3C[C@@H]4C(=O)N5CCC[C@H]5C(=O)N4[C@@H]3c3ccc(O)cc3)cc2)[C@@]12C(=O)Nc1ccc(I)cc12	i	/	i	i	i
COC1=C/C(=C/c2c(N)n3c(SC(C)C)nsc3nc2=O)C=CC1=O	/	2	/	/	/
Cc1cc2nc(SCc3ccccc3C#N)[nH]c2cc1C	/	68*	/	/	/
CC(C)NC(=O)N(C)C[C@@H]1OCCCC[C@@H](C)Oc2ccc(NC(=O)c3ccccc3)cc2C(=O)N([C@@H](C)CO)C[C@@H]1C	i	8	i	i	i
CNC[C@H]1Oc2ccc(NS(=O)(=O)c3cn(C)cn3)cc2CC(=O)N([C@H](C)CO)C[C@@H]1C	i	-4	i	i	i
COCCNc1ncnc2c1cnn2-c1cccc(C)c1	i	101*	i	i	i
Cc1ccc(NC(=O)C(C)Oc2ccc(Cl)cc2Cl)c([N+](=O)[O-])c1 (centres undefined)	i	77*	i	i	i
CC(=O)c1ccc(N2CCOCC2)cc1O	i	/	i	i	i
COc1cccc2cc(C(=O)C3C(=O)C(=O)N(c4nc(C)c(C)s4)C3c3ccco3)oc12 (centres undefined)	+	2	i	i	i
COc1ccc(-c2cc(=O)c3c(O)c(OC)c(O)c(OC)c3o2)cc1	i	58*	i	i	i
COc1ccc(C(=O)Nc2sc3c(c2C(=O)Nc2cccc(OC)c2)CCC3)cc1	/	71*	/	/	/
Cc1cc(Cl)c(S(=O)(=O)N2CCCCC2)cc1OCC(N)=O	/	-3	/	/	/
O=C1/C(=C/c2ccc(N3CCOCC3)cc2)CCC1C1CCCC1 (centres undefined)	/	65*	/	/	/
COc1ccc(C)cc1N(CC(=O)Nc1ccccc1C(F)(F)F)S(C)(=O)=O	/	0	/	/	/
Cc1ccc2nc(-c3ccc(NC(=O)CSc4nnc(C)s4)cc3)sc2c1	/	-63	/	/	/
CCOC(=O)c1sc(N2C(=O)C(=O)C(C(=O)c3ccc(OC)c(C)c3)C2c2ccco2)nc1C (centres undefined)	/	1	/	/	/
COc1ccc(CC(=O)n2nc(-c3ccc(Cl)cc3)nc2NCc2ccco2)cc1OC	/	110*	/	/	/
C=CCN1C(=O)/C(=C2\SC(N3CCCCC3)=NC2=O)c2ccccc21	/	68*	/	/	/
O=C1c2ccccc2C(=O)N1OS(=O)(=O)c1cccc2cccnc12	i	-7	i	i	i
